Measured values: the supplement of paper PMC11732987, “Enantioselective OTUD7B fragment discovery through chemoproteomics screening and high-throughput optimisation” (Communications Chemistry, 2025)

Experiments:
Test in all cases: log2 ratio of Biotin-Ahx-Ub-VS probe labelling (fragment/DMSO); higher = less target engagement (more negative = stronger competition), active = hit call of the paper (q ≤ 0.05, log2 ratio ≤ -1)
Conditions in all cases: compound concentration: 200 uM; treatment time: 3 h
[1] = target: T1, USP42 (UniProt Q9H9J4)
T1 sequence (whole entry): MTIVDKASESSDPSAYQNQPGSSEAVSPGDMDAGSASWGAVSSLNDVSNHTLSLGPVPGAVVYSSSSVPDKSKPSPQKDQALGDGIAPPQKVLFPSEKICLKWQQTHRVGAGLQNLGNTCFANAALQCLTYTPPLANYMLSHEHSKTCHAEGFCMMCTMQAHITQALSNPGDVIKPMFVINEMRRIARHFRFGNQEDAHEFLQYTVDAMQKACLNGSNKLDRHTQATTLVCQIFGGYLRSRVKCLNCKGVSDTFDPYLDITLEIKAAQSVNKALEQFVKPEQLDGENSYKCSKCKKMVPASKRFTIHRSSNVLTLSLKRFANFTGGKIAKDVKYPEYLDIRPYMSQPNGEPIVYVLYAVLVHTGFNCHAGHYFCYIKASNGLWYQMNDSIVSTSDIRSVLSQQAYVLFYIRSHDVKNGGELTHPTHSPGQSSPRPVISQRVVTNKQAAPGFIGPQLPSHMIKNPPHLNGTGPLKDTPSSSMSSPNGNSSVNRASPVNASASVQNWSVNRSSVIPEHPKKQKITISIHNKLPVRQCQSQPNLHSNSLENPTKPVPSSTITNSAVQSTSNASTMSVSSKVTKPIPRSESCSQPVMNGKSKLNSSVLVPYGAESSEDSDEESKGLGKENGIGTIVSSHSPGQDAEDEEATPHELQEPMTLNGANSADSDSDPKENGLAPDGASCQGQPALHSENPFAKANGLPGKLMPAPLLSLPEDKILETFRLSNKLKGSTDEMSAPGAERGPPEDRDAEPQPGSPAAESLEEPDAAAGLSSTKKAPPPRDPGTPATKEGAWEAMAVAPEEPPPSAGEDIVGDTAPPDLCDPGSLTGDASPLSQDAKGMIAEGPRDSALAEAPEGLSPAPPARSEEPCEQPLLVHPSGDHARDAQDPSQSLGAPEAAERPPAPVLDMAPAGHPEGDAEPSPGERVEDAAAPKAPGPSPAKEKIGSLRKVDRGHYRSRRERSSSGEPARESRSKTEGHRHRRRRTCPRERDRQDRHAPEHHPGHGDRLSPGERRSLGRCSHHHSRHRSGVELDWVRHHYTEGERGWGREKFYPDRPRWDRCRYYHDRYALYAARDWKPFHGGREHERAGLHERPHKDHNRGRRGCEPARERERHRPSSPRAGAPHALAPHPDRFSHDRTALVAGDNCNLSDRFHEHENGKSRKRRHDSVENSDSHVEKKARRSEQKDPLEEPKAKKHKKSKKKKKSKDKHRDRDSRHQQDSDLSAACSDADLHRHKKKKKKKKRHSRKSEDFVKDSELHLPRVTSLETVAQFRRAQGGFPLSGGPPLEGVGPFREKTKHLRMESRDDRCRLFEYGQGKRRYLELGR
How it was run: (§1)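 Fragment (200 µM) or vehicle was incubated for 3 h with triplicate HEK293T lysate samples of 495 µg, which were then treated with Biotin-Ahx-Ub-VS at 0.5 µM final for 1 h. Labelled DUBs were enriched on NeutrAvidin, digested with LysC and trypsin, and analysed by diaPASEF LC-MS/MS. Values are average log2 fragment/vehicle ratios from an unpaired t-test on global-median-normalised Spectronaut label-free quantities, using proteins with ≥2 unique peptides.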

[2] = target: USP46 (UniProt P62068)
How it was run: as §1

[3] = target: T2, USP47 (UniProt Q96K76)
T2 sequence (whole entry): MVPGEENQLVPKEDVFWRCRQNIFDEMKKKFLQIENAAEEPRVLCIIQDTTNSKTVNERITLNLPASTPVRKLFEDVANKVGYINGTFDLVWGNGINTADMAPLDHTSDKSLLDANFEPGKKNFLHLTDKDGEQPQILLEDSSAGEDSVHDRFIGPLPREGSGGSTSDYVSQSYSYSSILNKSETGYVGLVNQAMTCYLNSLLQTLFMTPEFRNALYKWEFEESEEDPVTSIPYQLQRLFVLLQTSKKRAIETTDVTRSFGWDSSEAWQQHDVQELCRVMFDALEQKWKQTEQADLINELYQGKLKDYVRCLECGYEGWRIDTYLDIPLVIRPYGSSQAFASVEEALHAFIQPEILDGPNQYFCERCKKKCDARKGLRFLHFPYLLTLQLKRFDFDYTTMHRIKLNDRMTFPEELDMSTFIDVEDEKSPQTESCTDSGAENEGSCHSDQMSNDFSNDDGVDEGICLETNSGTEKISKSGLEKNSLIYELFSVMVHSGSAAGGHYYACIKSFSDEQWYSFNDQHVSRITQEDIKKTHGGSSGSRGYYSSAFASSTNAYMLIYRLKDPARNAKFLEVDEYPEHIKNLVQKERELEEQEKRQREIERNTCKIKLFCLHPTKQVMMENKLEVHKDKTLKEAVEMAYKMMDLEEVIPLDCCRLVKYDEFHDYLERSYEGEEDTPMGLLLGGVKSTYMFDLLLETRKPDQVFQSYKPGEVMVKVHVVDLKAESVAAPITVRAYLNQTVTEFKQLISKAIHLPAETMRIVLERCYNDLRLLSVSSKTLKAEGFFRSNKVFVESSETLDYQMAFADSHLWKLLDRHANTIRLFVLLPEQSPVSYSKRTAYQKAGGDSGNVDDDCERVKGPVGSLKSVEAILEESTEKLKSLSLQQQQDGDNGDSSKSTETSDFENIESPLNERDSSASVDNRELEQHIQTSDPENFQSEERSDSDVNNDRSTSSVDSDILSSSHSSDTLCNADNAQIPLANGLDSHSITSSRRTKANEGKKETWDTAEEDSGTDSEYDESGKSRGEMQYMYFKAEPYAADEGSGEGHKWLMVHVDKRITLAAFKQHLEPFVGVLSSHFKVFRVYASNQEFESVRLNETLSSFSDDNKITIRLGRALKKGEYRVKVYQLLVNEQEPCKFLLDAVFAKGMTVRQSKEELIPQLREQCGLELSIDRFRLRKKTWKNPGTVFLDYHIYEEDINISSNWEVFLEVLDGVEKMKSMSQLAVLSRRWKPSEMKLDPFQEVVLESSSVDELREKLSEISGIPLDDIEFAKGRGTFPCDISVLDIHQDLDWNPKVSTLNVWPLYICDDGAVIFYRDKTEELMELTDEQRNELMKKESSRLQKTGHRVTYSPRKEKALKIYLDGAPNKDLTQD
How it was run: as §1

[4] = target: T3, USP48 (UniProt Q86UV5)
T3 sequence (whole entry): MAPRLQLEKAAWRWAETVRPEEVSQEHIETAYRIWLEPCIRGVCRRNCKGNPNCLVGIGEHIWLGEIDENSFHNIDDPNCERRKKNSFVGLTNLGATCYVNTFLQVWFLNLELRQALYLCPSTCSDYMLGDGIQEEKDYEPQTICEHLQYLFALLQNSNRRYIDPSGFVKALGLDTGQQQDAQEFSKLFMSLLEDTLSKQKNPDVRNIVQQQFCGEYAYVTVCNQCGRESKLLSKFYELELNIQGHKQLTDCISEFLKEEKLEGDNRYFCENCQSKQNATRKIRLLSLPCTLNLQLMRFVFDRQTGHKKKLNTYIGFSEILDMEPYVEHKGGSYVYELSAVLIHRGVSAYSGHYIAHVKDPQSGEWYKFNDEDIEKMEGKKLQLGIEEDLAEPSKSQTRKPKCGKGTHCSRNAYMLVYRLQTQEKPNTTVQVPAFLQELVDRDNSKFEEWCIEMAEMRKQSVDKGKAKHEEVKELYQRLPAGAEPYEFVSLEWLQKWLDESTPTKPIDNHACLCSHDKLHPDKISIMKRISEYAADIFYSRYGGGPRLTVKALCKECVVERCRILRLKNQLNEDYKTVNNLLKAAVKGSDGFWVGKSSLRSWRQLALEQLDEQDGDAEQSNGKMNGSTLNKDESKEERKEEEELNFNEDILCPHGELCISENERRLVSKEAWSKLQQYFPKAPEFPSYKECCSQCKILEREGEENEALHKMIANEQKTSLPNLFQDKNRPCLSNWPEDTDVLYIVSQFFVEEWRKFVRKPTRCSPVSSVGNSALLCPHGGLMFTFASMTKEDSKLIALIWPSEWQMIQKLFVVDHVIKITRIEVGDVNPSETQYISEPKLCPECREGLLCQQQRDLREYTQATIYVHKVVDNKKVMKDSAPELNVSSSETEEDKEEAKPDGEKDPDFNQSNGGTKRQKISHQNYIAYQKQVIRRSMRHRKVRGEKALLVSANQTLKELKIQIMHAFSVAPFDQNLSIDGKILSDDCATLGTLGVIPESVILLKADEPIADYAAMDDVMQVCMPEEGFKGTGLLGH
How it was run: as §1

[5] = target: T4, USP5 (UniProt P45974)
T4 sequence (whole entry): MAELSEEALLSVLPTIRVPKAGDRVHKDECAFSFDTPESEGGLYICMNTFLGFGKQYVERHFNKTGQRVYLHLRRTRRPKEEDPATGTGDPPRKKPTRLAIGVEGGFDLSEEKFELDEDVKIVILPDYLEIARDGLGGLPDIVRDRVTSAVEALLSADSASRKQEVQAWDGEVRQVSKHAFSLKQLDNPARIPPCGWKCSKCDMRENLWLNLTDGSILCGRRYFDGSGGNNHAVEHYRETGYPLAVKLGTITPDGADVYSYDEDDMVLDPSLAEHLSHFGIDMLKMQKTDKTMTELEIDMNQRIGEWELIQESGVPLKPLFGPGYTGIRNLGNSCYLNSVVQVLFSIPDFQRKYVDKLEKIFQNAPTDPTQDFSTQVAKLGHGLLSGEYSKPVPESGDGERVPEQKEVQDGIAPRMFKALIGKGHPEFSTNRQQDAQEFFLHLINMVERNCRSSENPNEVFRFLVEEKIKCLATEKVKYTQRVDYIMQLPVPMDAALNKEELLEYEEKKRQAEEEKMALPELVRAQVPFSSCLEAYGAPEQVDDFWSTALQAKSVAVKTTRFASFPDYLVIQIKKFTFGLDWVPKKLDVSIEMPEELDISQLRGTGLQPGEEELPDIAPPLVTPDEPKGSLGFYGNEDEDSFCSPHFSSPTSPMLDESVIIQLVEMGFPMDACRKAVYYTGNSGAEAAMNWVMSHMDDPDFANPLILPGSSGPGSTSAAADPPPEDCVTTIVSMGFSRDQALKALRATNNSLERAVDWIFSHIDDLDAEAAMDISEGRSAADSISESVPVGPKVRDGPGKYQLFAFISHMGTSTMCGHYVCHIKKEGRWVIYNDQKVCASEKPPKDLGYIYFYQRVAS
How it was run: as §1

[6] = target: USP54 (UniProt Q70EL1)
How it was run: as §1

[7] = target: USP7 (UniProt Q93009)
How it was run: as §1

[8] = target: T5, USP8 (UniProt P40818)
T5 sequence (whole entry): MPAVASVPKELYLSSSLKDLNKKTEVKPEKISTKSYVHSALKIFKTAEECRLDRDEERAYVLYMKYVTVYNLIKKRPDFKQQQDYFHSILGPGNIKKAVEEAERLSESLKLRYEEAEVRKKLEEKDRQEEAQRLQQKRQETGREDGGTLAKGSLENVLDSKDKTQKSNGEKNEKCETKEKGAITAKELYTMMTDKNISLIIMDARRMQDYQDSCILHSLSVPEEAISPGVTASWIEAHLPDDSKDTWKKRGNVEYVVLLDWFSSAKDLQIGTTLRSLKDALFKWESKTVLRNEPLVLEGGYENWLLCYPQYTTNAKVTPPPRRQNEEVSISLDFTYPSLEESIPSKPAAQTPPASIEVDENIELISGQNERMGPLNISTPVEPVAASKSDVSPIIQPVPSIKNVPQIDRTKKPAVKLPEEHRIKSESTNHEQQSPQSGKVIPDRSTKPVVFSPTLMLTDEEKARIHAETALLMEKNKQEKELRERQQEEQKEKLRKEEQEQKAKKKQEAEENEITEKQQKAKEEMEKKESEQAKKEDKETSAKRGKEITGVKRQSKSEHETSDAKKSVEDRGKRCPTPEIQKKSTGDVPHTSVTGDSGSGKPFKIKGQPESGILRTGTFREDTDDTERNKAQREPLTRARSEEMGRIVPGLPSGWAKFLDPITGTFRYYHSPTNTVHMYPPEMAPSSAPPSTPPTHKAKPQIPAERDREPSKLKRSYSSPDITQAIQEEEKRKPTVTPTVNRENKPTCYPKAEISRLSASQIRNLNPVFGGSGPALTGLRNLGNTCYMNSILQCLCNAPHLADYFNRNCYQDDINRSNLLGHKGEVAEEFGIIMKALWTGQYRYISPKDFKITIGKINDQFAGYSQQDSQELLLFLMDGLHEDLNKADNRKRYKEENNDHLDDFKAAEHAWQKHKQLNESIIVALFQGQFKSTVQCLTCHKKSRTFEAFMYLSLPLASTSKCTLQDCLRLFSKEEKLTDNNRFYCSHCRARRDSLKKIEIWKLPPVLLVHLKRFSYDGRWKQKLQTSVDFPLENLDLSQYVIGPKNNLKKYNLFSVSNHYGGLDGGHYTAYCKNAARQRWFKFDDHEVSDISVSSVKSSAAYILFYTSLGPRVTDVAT
How it was run: as §1

[9] = target: USP9X (UniProt Q93008)
How it was run: as §1

[10] = target: UniProt O00487
How it was run: as §1

Measured: log2 ratio of Biotin-Ahx-Ub-VS probe labelling

Chain of USP7 (Q93009 whole entry, looked up): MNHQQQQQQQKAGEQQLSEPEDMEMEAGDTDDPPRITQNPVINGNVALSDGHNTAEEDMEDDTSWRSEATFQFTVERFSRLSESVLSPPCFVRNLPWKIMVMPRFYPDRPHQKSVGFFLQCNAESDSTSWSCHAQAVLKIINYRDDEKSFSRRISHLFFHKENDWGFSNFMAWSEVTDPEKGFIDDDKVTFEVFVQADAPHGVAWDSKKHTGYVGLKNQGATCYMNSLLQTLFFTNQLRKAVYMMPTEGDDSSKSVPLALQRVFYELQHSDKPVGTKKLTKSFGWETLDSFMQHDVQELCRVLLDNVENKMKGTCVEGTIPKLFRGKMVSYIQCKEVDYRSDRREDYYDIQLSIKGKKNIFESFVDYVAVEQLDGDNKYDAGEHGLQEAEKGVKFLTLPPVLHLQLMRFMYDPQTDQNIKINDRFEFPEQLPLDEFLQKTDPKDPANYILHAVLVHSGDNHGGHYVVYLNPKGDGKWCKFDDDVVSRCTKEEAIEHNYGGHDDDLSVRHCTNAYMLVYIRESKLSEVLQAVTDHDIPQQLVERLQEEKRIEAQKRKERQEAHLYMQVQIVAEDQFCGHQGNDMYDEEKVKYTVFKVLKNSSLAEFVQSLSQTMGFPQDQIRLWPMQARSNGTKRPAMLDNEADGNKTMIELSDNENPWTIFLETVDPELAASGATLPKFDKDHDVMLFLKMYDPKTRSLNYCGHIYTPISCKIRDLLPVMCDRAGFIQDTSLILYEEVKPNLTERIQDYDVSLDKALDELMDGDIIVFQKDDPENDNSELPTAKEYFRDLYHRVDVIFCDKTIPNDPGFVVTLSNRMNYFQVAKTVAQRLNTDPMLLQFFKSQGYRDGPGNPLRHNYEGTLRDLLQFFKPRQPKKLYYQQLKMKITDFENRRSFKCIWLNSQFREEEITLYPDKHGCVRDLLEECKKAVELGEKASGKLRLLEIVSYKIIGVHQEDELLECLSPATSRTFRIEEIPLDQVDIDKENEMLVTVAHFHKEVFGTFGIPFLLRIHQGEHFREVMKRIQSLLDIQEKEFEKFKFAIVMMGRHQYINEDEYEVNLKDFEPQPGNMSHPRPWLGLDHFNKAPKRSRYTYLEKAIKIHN
Chain of USP46 (P62068 whole entry): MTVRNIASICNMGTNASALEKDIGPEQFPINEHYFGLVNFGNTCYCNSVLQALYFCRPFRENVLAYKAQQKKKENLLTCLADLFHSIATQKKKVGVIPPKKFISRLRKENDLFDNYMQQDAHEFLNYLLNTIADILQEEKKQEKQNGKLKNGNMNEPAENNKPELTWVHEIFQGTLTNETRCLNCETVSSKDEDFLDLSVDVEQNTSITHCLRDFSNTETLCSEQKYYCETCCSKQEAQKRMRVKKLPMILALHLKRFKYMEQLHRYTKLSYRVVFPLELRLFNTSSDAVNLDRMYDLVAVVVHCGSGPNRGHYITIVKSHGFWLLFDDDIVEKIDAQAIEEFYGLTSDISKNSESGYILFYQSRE
Chain of USP54 (Q70EL1 whole entry): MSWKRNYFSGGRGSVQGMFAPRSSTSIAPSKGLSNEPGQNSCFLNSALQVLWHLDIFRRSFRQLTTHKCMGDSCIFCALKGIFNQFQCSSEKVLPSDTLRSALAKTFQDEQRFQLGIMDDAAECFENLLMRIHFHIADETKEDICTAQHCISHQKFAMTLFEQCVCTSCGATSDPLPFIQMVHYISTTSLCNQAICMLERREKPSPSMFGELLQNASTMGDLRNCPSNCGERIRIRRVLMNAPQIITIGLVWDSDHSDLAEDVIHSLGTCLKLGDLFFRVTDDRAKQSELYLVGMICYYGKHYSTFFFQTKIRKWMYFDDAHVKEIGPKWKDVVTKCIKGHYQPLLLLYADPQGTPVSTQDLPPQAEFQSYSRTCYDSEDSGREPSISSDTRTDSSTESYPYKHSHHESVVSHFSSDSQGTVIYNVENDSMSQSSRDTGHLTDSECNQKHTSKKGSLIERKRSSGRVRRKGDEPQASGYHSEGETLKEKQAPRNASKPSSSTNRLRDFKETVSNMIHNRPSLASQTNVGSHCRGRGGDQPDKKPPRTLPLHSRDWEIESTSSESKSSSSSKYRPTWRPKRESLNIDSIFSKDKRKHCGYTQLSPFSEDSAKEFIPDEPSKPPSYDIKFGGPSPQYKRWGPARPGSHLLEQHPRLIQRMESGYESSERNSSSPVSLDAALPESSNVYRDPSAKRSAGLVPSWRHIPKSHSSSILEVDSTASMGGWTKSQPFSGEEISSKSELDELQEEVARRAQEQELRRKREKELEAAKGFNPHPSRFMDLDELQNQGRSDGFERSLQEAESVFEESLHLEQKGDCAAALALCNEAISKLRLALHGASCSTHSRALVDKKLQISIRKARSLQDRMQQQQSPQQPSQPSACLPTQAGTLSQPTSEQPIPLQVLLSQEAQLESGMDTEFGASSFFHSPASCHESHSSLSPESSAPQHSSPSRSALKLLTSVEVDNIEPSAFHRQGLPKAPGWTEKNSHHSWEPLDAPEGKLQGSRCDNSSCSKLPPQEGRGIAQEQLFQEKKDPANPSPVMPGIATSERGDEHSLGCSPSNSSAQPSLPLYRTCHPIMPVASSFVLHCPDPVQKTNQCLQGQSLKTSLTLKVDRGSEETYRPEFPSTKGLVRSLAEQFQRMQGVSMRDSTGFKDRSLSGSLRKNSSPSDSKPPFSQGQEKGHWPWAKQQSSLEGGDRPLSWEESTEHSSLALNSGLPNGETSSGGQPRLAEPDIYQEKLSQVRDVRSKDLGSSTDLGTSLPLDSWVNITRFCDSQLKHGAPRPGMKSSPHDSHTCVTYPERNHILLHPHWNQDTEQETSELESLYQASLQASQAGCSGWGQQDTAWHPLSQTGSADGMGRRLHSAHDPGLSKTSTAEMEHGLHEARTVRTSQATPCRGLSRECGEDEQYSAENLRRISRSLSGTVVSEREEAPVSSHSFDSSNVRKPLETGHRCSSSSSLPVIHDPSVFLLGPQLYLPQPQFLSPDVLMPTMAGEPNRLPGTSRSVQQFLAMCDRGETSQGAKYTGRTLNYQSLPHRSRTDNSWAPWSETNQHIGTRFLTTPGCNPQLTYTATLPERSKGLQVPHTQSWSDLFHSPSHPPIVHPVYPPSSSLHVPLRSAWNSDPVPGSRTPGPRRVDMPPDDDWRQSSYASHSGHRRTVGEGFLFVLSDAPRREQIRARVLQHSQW
Chain of UniProt O00487 (O00487 whole entry): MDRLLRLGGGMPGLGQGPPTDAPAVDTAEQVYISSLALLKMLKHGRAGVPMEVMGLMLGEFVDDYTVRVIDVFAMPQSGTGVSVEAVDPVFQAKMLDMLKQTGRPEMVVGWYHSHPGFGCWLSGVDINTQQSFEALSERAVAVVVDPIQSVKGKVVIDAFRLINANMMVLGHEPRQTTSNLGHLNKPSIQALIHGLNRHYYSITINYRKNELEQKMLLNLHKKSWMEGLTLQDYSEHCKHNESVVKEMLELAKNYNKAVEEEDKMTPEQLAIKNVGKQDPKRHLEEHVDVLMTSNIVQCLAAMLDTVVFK

Cc1conc1C1CN(C(=O)CCl)C1
inactive: [1] 0.317 | [2] -0.643 | [3] -0.971 | [4] -0.753 | [5] -0.555 | [6] 1.02 | [8] -0.915 | [9] -0.803 | [10] -0.115
active: [7] -1.04
